# Source: PubChem BioAssay
# The list is not random: actives were taken first. Their share in the collection is about 6.7%.
# Pf Dd2 growth – P. falciparum Dd2 growth inhibitors, primary screen, SYBR Green fluorescence, single dose replicates | 72 h; hits give low values | AID 1159554, 2015 | 94,000 compounds, 2.3% hits | activity change, % at 10 µM; in the data active = activity change below about -80%; inconclusive = no clear call, values can overlap the other calls
# T cruzi growth-1 – T. cruzi intracellular proliferation inhibitors, primary screen, cell-based, beta-gal Tulahuen parasites, NIH3T3 host, luminescence; T. cruzi beta-gal in NIH3T3, GalScreen luminescence, 90 h; inhibition, % at 8.34 µM; 77,000 compounds, 5.9% hits; AID 624255, 2012;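 active = mean inhibition above about 93%, with at least 55% of replicates each passing it, limit read from the data, passing the limit was not always enough; inconclusive = only one of those two conditions holds; inactive = neither condition holds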
# C diff HTS – C. difficile growth inhibitors, primary screen, HTS. growth activity, negative = inhibition, % at 16 µg/mL (by protocol). AID 1259249, 2017. 86,000 compounds, 0.25% hits. Clostridium difficile clinical isolate growth, OD600, 24 h; hits give low values;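 active = mean growth activity at or below -80% and every replicate also at or below -80%; inconclusive = mean at or below -80% but some replicate above -80%; inactive = mean growth activity above -80%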;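 note: 0% = DMSO wells and -100% = levofloxacin 16 µg/mL wells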
# T cruzi growth-2 – T. cruzi intracellular proliferation inhibitors, confirmation, cell-based, NIH3T3 host, beta-gal parasite, luminescence, cherry-pick; T. cruzi beta-gal in NIH3T3, GalScreen luminescence, 90 h; 5,600 compounds, 72% hits; inhibition, % at 8.35 µM; AID 651739, 2012; shares compounds with T cruzi growth-1;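 active = mean replicate inhibition above about 95% and at least 55% of replicates individually reaching it, limit read from the data; inconclusive = only one of the two criteria is met; inactive = neither criterion is met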
# T cruzi growth-3 – inhibitors of intracellular T. cruzi replication, confirmation, NIH3T3 host cells, beta-gal parasites, cherry-pick, set 2. T. cruzi beta-gal in NIH3T3, GalScreen luminescence, 90 h. shares compounds with T cruzi growth-1. 5,600 compounds, 21% hits. inhibition, % at 2.09 µM. AID 651740, 2012;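 active = mean inhibition above about 95%, with at least 55% of replicates also reaching it, limit read from the data; inconclusive = meets just one of the two conditions; inactive = meets neither condition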;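 note: plate controls were neutral control median for no effect and positive control median for full effect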
# NIH3T3 tox – cytotoxicity in mouse NIH/3T3 fibroblasts, confirmation, cytotoxicity control for T. cruzi proliferation inhibitor project, cell-based, cherry-pick, single point | shares compounds with T cruzi growth-1 | NIH/3T3 viability, CellTiter-Glo ATP luminescence, 90 h | cytotoxicity (signal decrease), % at 8.35 µM | 5,600 compounds, 14% hits;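 active = mean signal decrease across replicates above about 35% based on untreated-well scatter, with enough replicates individually passing, limit read from the data; inconclusive = no rule stated though some were filed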;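 note: 0% = median of neutral control wells and 100% = median of positive control wells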
# NIH3T3 tox 2 – NIH/3T3 fibroblast cytotoxicity, confirmation, cytotoxicity control, cell-based, cherry-pick, single point, set 2. shares compounds with T cruzi growth-1. AID 651744, 2012. 5,600 compounds, 56% hits. inhibition, % at 24.9 µM. NIH/3T3 viability, CellTiter-Glo ATP luminescence, 90 h;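 active = mean loss of cell viability signal at or above a set limit, and enough replicates individually reaching it; inconclusive = meets only the mean limit or only the replicate share; inactive = meets neither condition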;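 note: 0% = median of neutral control wells and 100% = median of positive control wells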
# Starred values were filed as active, the others as inactive; ? = inconclusive; / = no result given.
SMILES,Pf Dd2 growth,T cruzi growth-1,C diff HTS,T cruzi growth-2,T cruzi growth-3,NIH3T3 tox,NIH3T3 tox 2
COc1ccccc1-c1ccc2c(c1)O[C@@H](CN(C)S(=O)(=O)c1ccccc1)[C@@H](C)CN([C@H](C)CO)S2(=O)=O,-51,90*,14,105*,58,60*,49*
C[C@@H]1CN([C@@H](C)CO)C(=O)c2c(c3ccccc3n2C)-c2ccccc2CO[C@@H]1CN(C)S(=O)(=O)c1cccc(F)c1,-70,53,3,/,/,/,/
CC(=O)N(C)C[C@H]1Oc2cc(C#Cc3cccnc3)ccc2S(=O)(=O)N([C@H](C)CO)C[C@H]1C,4,0,1,/,/,/,/
COc1ccc(NC(=O)N2[C@@H]3CNC[C@H]2C3c2ccc(-c3cccc(OC)c3)cc2)cc1 (some centres undefined),4,/,49,/,/,/,/
CCc1cnc(N2[C@H](CO)[C@H](c3ccccc3)[C@@H]2C#N)s1,43,-8,-7,/,/,/,/
C[C@@H]1CN([C@H](C)CO)S(=O)(=O)c2ccc(C3=CCCC3)cc2O[C@@H]1CN(C)C(=O)c1cnccn1,19,/,1,/,/,/,/
O=C(C[C@@H]1C=C[C@@H](NC(=O)C2CCOCC2)[C@@H](CO)O1)Nc1nccs1,24,/,0,/,/,/,/
C[C@@H](NC(=O)C[C@@H]1C[C@H]2c3cc(NC(=O)C4CCOCC4)ccc3O[C@H]2[C@H](CO)O1)c1ccccc1,-2,17,/,/,/,/,/
O=C(C[C@H]1CC[C@H]2[C@@H](COC[C@@H](O)CN2S(=O)(=O)c2cccc(Cl)c2)O1)Nc1ccc(-c2ccccc2)cc1,-10,109*,14,107*,108*,11,92*
Cc1cccc(-c2ccc([C@H]3[C@@H](CO)N4CCCCN(C(=O)c5ccncc5)C[C@@H]34)cc2)c1,18,79,4,/,/,/,/
C[C@H](CO)N1C[C@H](C)[C@H](CN(C)C(=O)C2CCC2)Oc2ncc(-c3ccccc3F)cc2C1=O,33,33,-4,/,/,/,/
Cc1cccc(-c2ccc([C@@H]3[C@H]4CN(S(=O)(=O)c5cccs5)CCCCN4[C@H]3CO)cc2)c1,10,98*,1,107*,75,25,60*
CCCNC(=O)N1C[C@H](O)COC[C@H]2O[C@H](CC(=O)NCc3ccc(Cl)c(Cl)c3)CC[C@@H]21,-2,23,-4,/,/,/,/
CN1CCCCN2[C@H](CO)[C@@H](c3ccc(/C=C/c4ccccc4)cc3)[C@H]2C1,-11,59,6,/,/,/,/
CC(C)(C)[S@](=O)N1Cc2cc(C(=O)N3CCCCC3)nc(-c3cccc(-c4ccc(C#N)cc4)c3)c2[C@@H]1CCO,-22,101*,/,107*,75,14,18
C[C@H]1CN([C@@H](C)CO)C(=O)c2c(c3ccccc3n2C)-c2ccccc2CO[C@@H]1CN(C)C(=O)C1CC1,-30,85,2,/,/,/,/
C[C@@H]1CN([C@H](C)CO)C(=O)c2cc(NC(=O)CCC(F)(F)F)ccc2O[C@H]1CN(C)S(=O)(=O)c1cn(C)cn1,-8,-132,/,/,/,/,/
C[C@H](CO)N1C[C@H](C)[C@@H](CN(C)Cc2cccnc2)Oc2cc(Br)ccc2S1(=O)=O,4,111*,0,93,67,-5,39*
CCCC(=O)Nc1ccc2c(c1)OC[C@@H](C)N(Cc1ccc(F)cc1)C[C@@H](C)[C@@H](OC)CN(C)C2=O,22,?,/,/,/,/,/
COc1ccc(C#Cc2ccc3c(c2)[C@@H]2[C@@H](CCN2C(=O)c2ccncc2)[C@@H](CO)N3)cc1,-68,122*,-18,105*,57,-18,13
COCC#Cc1ccc2c(c1)O[C@H](CN(C)C(=O)c1ccccc1)[C@@H](C)CN([C@@H](C)CO)S2(=O)=O,-39,15,-5,/,/,/,/
CO[C@H]1CN(C)C(=O)c2cc(NC(C)=O)ccc2OC[C@H](C)N(S(=O)(=O)c2cn(C)cn2)C[C@H]1C,11,12,/,/,/,/,/
Cc1ccc(S(=O)(=O)N(C)C[C@@H]2OCCCC[C@@H](C)Oc3ccc(NC(=O)CCCCCC(=O)Nc4ccccc4N)cc3C(=O)N([C@H](C)CO)C[C@@H]2C)cc1,/,/,-2,/,/,/,/
COc1ccc(NC(=O)Nc2ccc3c(c2)CC(=O)N([C@H](C)CO)C[C@H](C)[C@H](CN(C)C(=O)Nc2ccc(F)cc2)O3)cc1,8,45,0,/,/,/,/
CC(=O)N1[C@@H]2Cn3c(ccc(C4=CCCC4)c3=O)[C@H]1[C@@H](C(=O)NC1CCCC1)[C@@H]2CO,14,/,0,/,/,/,/
SMILES,Pf Dd2 growth,T cruzi growth-1,C diff HTS,T cruzi growth-2,T cruzi growth-3,NIH3T3 tox,NIH3T3 tox 2
COc1ccc(C#Cc2ccc([C@@H]3[C@@H](CO)N4CCCCN(Cc5ccccc5F)C[C@@H]34)cc2)cc1,-53,27,22,/,/,/,/
CC(C)C#Cc1ccc2c(c1)O[C@H](CN(C)C(=O)C1CCC1)[C@@H](C)CN([C@@H](C)CO)S2(=O)=O,-18,103*,/,111*,33,2,51*
CCCC#Cc1ccc2c(c1)O[C@@H](CN(C)Cc1ccccn1)[C@@H](C)CN([C@H](C)CO)S2(=O)=O,/,?,-6,96*,50,?,-21
CCCNC(=O)Nc1ccc2c(c1)OC[C@H](C)N(Cc1ccccc1)C[C@H](C)[C@@H](OC)CN(C)C2=O,-35,/,-19,/,/,/,/
C[C@@H]1CN([C@H](C)CO)S(=O)(=O)c2ccc(C#Cc3ccccc3)cc2O[C@@H]1CN(C)C(=O)Cc1ccccn1,-71,?,1,109*,73,24,58*
CCN1[C@@H]2c3ccc(-c4cccc(F)c4)c(=O)n3C[C@@H]2[C@@H](CO)[C@@H]1C(=O)N[C@@H](C)c1ccccc1,-11,102*,2,25,30,1,25*
C[C@@H]1CN([C@@H](C)CO)C(=O)c2cc(NC(=O)NC3CCCCC3)ccc2O[C@@H]1CN(C)Cc1ccc(Cl)c(Cl)c1,20,?,5,97*,10,28,27
CO[C@@H]1CN(C)C(=O)c2cc(NS(=O)(=O)CC(F)(F)F)ccc2OC[C@H](C)N(C(=O)NC(C)C)C[C@H]1C,7,25,/,/,/,/,/
COCC#Cc1ccc2c(c1)O[C@@H](CN(C)Cc1ccc3c(c1)OCO3)[C@H](C)CN([C@@H](C)CO)S2(=O)=O,-46,/,-2,/,/,/,/
C[C@H](CO)N1C[C@H](C)[C@@H](CN(C)C(=O)Nc2cccc3ccccc23)OCCCC[C@H](C)Oc2ccc(NC(=O)C3CCCCC3)cc2C1=O,-75,64,-14,/,/,/,/
COc1cccc(C#Cc2cnc3c(c2)C(=O)N([C@H](C)CO)C[C@@H](C)[C@H](CN(C)C(=O)C2CCCCC2)O3)c1,-68,98,22,/,/,/,/
C[C@@H]1CCCCO[C@H](CN(C)C(=O)Nc2ccc(C(F)(F)F)cc2)[C@H](C)CN([C@H](C)CO)C(=O)c2cc(NC(=O)CCC(F)(F)F)ccc2O1,-79,107*,3,106*,105*,-11,19
